High-throughput results (PubChem BioAssay)
NPR2 activator: GC-B (human) receptor activation. P20594. activation, % at 10 µM. HEK293-GC-B cells, CNP EC30, cGMP TR-FRET; 0% at EC30 CNP, 100% saturating CNP. AID 1920062. hit rate 0.11% among 370,000;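 active = activation at 10 µM reaching about 35% in either raw or pattern-adjusted values, limit read from the data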
TLR4 MyD88 comp: blocks binding of human TLR4 to MyD88; AID 861; hit rate 0.18% among 200,000; HeLa CL3-4 TLR4/MyD88 BLA complementation, FRET ratio; inhibition, % at 8.4 µM; in the data active = inhibition above about 25%;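 also: 0% = vehicle and 100% = reference inhibitor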
GC-A act: GC-A (human) enzyme activation; P16066; HEK293 GC-A cells, cGMP TR-FRET, EC30 ANP; 0% at EC30 ANP, 100% saturating ANP; hit rate 0.14% among 370,000; activation, % at 10 µM; in the data active = activation above about 40%
NOD2 RIPK2 PPI: blocks binding of human NOD2 to RIPK2; hit rate 0.38% among 360,000; inhibition, % at 4.98 µM; CHO BLA complementation NOD2-RIPK2, CCF4 ratio; O43353; AID 624267; in the data active = inhibition above about 21%;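 also: 0% = vehicle only and 100% = reference blocker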
Neddylation inh: cullin neddylation inhibition; P61081+Q13564; TR-FRET cullin neddylation, biochemical; inhibition, % at 25 µM; hit rate 0.58% among 360,000; in the data active = inhibition above about 36%
TLR9-MyD88 block: TLR9-MyD88 interaction inhibition. Q9NR96+Q99836. CHO BLA complementation TLR9-MyD88, CCF4 FRET ratio. inhibition, % at 4.98 µM. hit rate 0.21% among 340,000;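 active = inhibition above the mean over all tested compounds plus 3 SD, cut at about 21% in these data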;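 also: 0% = DMSO only wells and 100% = clavulanate BLA inhibitor control wells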
Neddyl conf: cullin neddylation inhibition, confirmation. calls only at 25 µM. TR-FRET cullin neddylation biochemical assay. hit rate 13% among 1,800. shares compounds with Neddylation inh; in the data active = inhibition above about 40%;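 also: neddylation substrate is the cullin 1 ring ligase complex with SKP2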
Starred values were filed as active, the others as inactive. Rows were chosen to be rich in hits. Some 1.2% of all compounds tested hit in one or more screens of this group.

Screening O=C(Oc1cc(Cl)ccc1Cl)C1=CC=CN2CCS(=O)(=O)N=C12 returned NPR2 activator -1, GC-A act 5, NOD2 RIPK2 PPI 0, Neddylation inh 38 and TLR9-MyD88 block -8.
Screening CC(=O)c1ccc(-c2cccc(-c3nc4ccccn4c3NC3CCCCC3)c2)cc1 returned NPR2 activator 22, GC-A act 20, NOD2 RIPK2 PPI -2, Neddylation inh 26*, TLR9-MyD88 block 0 and Neddyl conf inactive.
`Cc1cc(Nc2nc3c(c(=O)n(C)c(=O)n3C)n2C)n(-c2ccc(Cl)cc2)n1` gave NPR2 activator -3, TLR4 MyD88 comp -2, GC-A act -4, NOD2 RIPK2 PPI -9, Neddylation inh 40*, TLR9-MyD88 block -5 and Neddyl conf inactive.
Screening CCSC1=C(C#N)C(CC(C)C)C2=C(CCCC2=O)N1 (configuration not stated) returned NPR2 activator 0, GC-A act 2, NOD2 RIPK2 PPI -3, Neddylation inh 38* and Neddyl conf inactive.
`CC1(c2nc3ccccc3[nH]2)c2ccccc2C(=O)N1Cc1ccccn1` (configuration not stated) gave NPR2 activator -11, GC-A act -9, NOD2 RIPK2 PPI -9 and Neddylation inh -4.
Cc1c(C(C)NC(=O)c2cc(COc3cccc4cnccc34)on2)cnn1C (configuration not stated) was read as NPR2 activator -3, GC-A act -3, NOD2 RIPK2 PPI 1, Neddylation inh 56*, TLR9-MyD88 block 8 and Neddyl conf active.
COc1c(Cl)cccc1-c1cn2ccc(C)cc2n1 was read as NPR2 activator -4, GC-A act 2, NOD2 RIPK2 PPI -8, Neddylation inh 44*, TLR9-MyD88 block 2 and Neddyl conf inactive.
Cc1ccc2[nH]c3c(=O)n(N)c(C)nc3c2c1 was read as NPR2 activator -2, TLR4 MyD88 comp 4, GC-A act -3, NOD2 RIPK2 PPI -23, Neddylation inh 41* and Neddyl conf active.
Screening OCCN1CCN(c2nc3ccccc3nc2-c2ccccc2)CC1 returned NPR2 activator 3, TLR4 MyD88 comp -1, GC-A act 5, NOD2 RIPK2 PPI 3, Neddylation inh 39*, TLR9-MyD88 block -12 and Neddyl conf inactive.
Screening COc1cc(C=NN=c2sc3ccccc3n2C)ccc1OCCO returned NPR2 activator 0 and GC-A act -3.
`COC(=O)[C@]12C[C@H](CC(=O)N3CCN(C(=O)C4CC4)CC3)C(=O)N(Cc3cccc4ccccc34)C1=C[C@H](C(C)(C)C)O[C@@H]2C` gave NPR2 activator -15 and GC-A act -7.
Screening CCN(CC)C(=O)c1ccc2nc(-c3ccccc3)c(-c3ccccc3)nc2c1 returned NPR2 activator -3, TLR4 MyD88 comp -4, GC-A act -5, NOD2 RIPK2 PPI 0, Neddylation inh 44*, TLR9-MyD88 block -5 and Neddyl conf inactive.
O=C(NCCc1c[nH]c2ccccc12)OCc1cn(Cc2ccc(F)cc2F)nn1 was read as NPR2 activator 2 and GC-A act 0.
For COC(=O)[C@]12C[C@H](CC(=O)NCc3ccccc3)C(=O)N(Cc3cccc4ccccc34)C1=C[C@H](COCc1ccccc1)O[C@@H]2C the results were NPR2 activator 4 and GC-A act -2.
For CCOC(=O)c1cnc2c(c(C)nn2C)c1Oc1cc(Cl)cc(Cl)c1 the results were NPR2 activator -10, GC-A act -2, NOD2 RIPK2 PPI 5, Neddylation inh 22 and TLR9-MyD88 block -13.
`Cc1cc(=O)oc2ccc(OC(C)C(=O)O)cc12` (configuration not stated) gave NPR2 activator 5, TLR4 MyD88 comp -5, GC-A act 0, NOD2 RIPK2 PPI -2, Neddylation inh 46*, TLR9-MyD88 block -9 and Neddyl conf inactive.
